From the supplement of paper PMC6607015
Where a name gives a salt, the structure may show the parent alone.

tested on: A431; test: filipin (cholesterol) integrated intensity within LBPA endosomes, Z-score; higher = more cholesterol in LBPA endosomes; details: compound concentration in added solution (µM; 5 µl added to 20 µl cells): 10; 18 h
Method in brief: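 In duplicate 384-well imaging plates, 3,500 HeLa MZ or A431 cells in 20 µl per well were seeded onto 5 µl of 10 µM compound solution. The cells were incubated for 18 h, fixed in 4% PFA and stained with 6C4 anti-LBPA antibody, filipin, propidium iodide and CellTracker green before four 20× images were acquired per well. Values are AcuityXpress-normalised Z-scores of per-cell integrated LBPA or filipin intensity, obtained by MetaXpress segmentation over the whole cell or in LBPA endosomes.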

Structure (SMILES)	filipin (z-score)
CC(C)c1c(C(=O)Nc2ccccc2)c(-c2ccccc2)c(-c2ccc(F)cc2)n1CC[C@@H](O)C[C@@H](O)CC(=O)O [Atorvastatin]	-0.543
CCOC(=O)O[C@]1(C(=O)COC(=O)CC)CC[C@H]2[C@@H]3CCC4=CC(=O)C=C[C@]4(C)[C@H]3[C@@H](O)C[C@@]21C [Prednicarbate]	-0.282
CC(=O)N[C@@H](CS)C(=O)O [Acetylcysteine]	-0.4
CCCCC(CC)CN1CN(CC(CC)CCCC)CC(C)(N)C1 (stereo not given) [Hexetidine]	0.351
Cc1ccc2c(c1)c1c3n2CCNC3CCC1 (stereo not given) [Pirlindole mesylate]	0.437
CCN1CCN(C(=O)N[C@@H](C(=O)N[C@@H]2C(=O)N3[C@@H]2SC(C)(C)[C@@H]3C(=O)O)c2ccccc2)C(=O)C1=O [Piperacillin sodium salt]	-0.285
NC(=O)N1c2ccccc2C=Cc2ccccc21 [Carbamazepine]	-0.587
CN1CCC(=C2c3ccccc3C=Cc3ccccc32)CC1 [Cyproheptadine hydrochloride]	2.25
CC(=O)c1ccc(S(=O)(=O)NC(=O)NC2CCCCC2)cc1 [Acetohexamide]	-0.604
CNNCc1ccc(C(=O)NC(C)C)cc1 [Procarbazine hydrochloride]	-0.487
CC(C)NNC(=O)c1ccncc1 [Iproniazide phosphate]	-0.44
Cc1cc(-n2c(=O)[nH]c(=O)n(C)c2=O)ccc1Oc1ccc(SC(F)(F)F)cc1 [Toltrazuril]	-0.337
Cc1c(NC(=O)c2cccnc2)c(=O)n(-c2ccccc2)n1C [Nifenazone]	-0.626
C[C@@H](O)[C@H]1C(=O)N2C(C(=O)O)=C(SCCNC=N)C[C@H]12 [Imipenem]	-0.461
CN(C)CC/C=C1\c2ccccc2CSc2ccccc21 [Dosulepin hydrochloride]	1.82
